Results on four molecules are retold here after PubChem BioAssay AID1929 (Vanderbilt High Throughput Screening Facility, 2009).

Structures are written as SMILES. Values without a mark were called inactive. How the calls were made is not given here.

In this experiment the target is Muscarinic acetylcholine receptor M3 (Homo sapiens) (UniProt P20309). Description: hM3 positive allosteric modulation, ACh fold-shift, SAR follow-up, selectivity assay for M4 PAM project, cell-based, analogs, calcium (AID 1929). The note with it: hM3 cells, ACh CRC fold-shift, calcium mobilization; with ACh 0.1 µM; with compound at fixed dose. On the technique in general: A change in cytosolic calcium serves as a functional read-out for many receptors and channels.
Sequence of Muscarinic acetylcholine receptor M3 (Homo sapiens) (P20309 whole entry, looked up): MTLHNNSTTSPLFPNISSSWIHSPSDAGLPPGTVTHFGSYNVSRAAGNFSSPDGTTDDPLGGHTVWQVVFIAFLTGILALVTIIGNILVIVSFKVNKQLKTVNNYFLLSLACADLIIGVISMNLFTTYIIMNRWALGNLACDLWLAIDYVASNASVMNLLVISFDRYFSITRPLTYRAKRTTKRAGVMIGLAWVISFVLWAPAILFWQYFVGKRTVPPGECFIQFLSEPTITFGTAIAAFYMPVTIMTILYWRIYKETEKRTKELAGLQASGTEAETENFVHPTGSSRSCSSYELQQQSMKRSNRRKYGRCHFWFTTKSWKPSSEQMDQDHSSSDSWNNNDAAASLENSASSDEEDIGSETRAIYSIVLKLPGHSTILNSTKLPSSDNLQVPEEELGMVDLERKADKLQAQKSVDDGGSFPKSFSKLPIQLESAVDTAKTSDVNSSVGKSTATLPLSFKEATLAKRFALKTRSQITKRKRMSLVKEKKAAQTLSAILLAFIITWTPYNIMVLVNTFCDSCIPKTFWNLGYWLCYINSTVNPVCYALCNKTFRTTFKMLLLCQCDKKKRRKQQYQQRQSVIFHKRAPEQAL

Take `Cc1cc(OCc2ccncc2)nc2sc(C(=O)NCc3cccc(F)c3F)c(N)c12`: the ACh response, % max was 94.7.
The same measure for `Cc1cc(OCc2ccncc2)nc2sc(C(=O)NCc3cc(F)ccc3F)c(N)c12`: 96.3.
In the case of `Cc1cc(OCCN2CCOCC2)nc2sc(C(=O)NC(C)(C)C)c(N)c12`, the ACh response, % max is 96.8.
The same measure for `COc1ccc(CNC(=O)c2sc3nc(OCc4ccncc4)cc(C)c3c2N)cc1`: 90.1.
